The text below walks through data of PubChem BioAssay.

Each structure is given as a SMILES string. Where “and” joins values, the source holds several entries; their conditions need not be identical. Equal values may be shown once. Inconclusive results are not listed. Calls of active or inactive are those of the source. Unless noted, the rule behind the calls is not given here.

The nature of experiment [1]: growth inhibition of DIPG cells – cell-based, MIPE5.0 library, qHTS (AID 1347068; cut-off not given, nearly all actives have IC50 up to about 30 µM). Conditions: SU-DIPG-XXV viability.
The nature of experiment [2]: viability loss in pontine glioma line – cell-based, SU-DIPG-XXV, MIPE5.0, CellTiter-Glo, qHTS, dose response (AID 1347065; cut-off not given, nearly all actives have AC50 up to about 26 µM;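 note: cells exposed to compound for 48 hours before ATP readout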). Conditions: CellTiter-Glo ATP luminescence. For orientation: ATP-based viability assays read luminescence as a measure of living cells.
Experiment [3] can be described thus: viability loss with induced miR-34 in A549 – imaging, A549 dox-inducible miR-34, nuclei and caspase counts, primary screen (AID 1347080;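 active = compounds whose cell count with miR-34 switched on is under 0.7 times the count with it off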). Conditions: A549 miR-34 inducible, Hoechst nuclei count, 48 h.
The nature of experiment [4]: MELAS cybrid and Rieske KO viability enhancers – cell-based, MELAS cybrids, Rieske KO mouse fibroblasts, CellTiter-Glo, primary screen (AID 1508586;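 active = mean z-score across replicates of 1.96 or higher in either the MELAS or the Rieske mutant cell line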;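 note: z relative to plate mean and SD of compound and empty wells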). The following applies: low glucose.
Experiment [5] in a line: liver-stage malaria parasite load reduction – cell-based, known kinase inhibitor set, luminescence, hepatoma host viability (AID 624392).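 Note: infected cells incubated roughly two days before readout.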 The following applies: Plasmodium liver stage in hepatoma cells, luciferase luminescence, concentration not given here; liver cell % of control: measured here: host liver cell viability; parasite % of control: stronger effect = lower value.
A short description of experiment [6]: growth inhibition of DIPG cells – cell-based, MIPE4.0 library, CellTiter-Glo luminescence, qHTS (AID 1347066; cut-off not given, nearly all actives have AC50 up to about 30 µM;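 note: cells exposed to compound for 48 hours before readout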). Conditions: SU-DIPG-VI viability, CellTiter-Glo ATP luminescence.

As to `O=C(C(c1ccccc1)c1ccccc1)N1CCN(CC(O)COc2cccc3ncccc23)CC1` (stereo unspecified), the outcome in experiment [1] was inactive.
What is called AC50 is the concentration giving half of the maximal activity seen. As to `Cc1cccc(CC(=O)N2CCc3c2ccc(-c2cn(C)c4ncnc(N)c24)c3F)n1`, the AC50 in experiment [2] is 10.5 µM (active). The fold change in experiment [3] (stronger effect = lower value, cell number ratio, induced over uninduced) is 1.38 (inactive); in experiment [3] (measured here: relative caspase fold change +Dox/-Dox), 0.997. The cell count in experiment [3] (measured here: total cells with miR-34 induction, stronger effect = lower value) was determined as 7830; in experiment [3] (measured here: total cells without miR-34 induction) it was 5660. Also, the z-score in experiment [4] (MELAS cybrid survival, CellTiter-Glo 48 h, stronger effect = higher value) was -0.412 (inactive); in experiment [4] (Rieske KO mouse fibroblast survival, CellTiter-Glo 72 h), -0.298.
For `CC(C)C(=O)Nc1ncc(-c2cc(C(F)F)nn2-c2c(Cl)cccc2Cl)s1`, in experiment [5], the liver cell % of control was 78% and 87.1% and 89.1%; the parasite % of control is 2.64% (inactive) and 20.3% (inactive) and 36.7% (inactive). In experiment [6], the compound was classed as inactive.
